37 compounds from PubChem BioAssay (NCI) can be followed below.

Molecules are shown by their SMILES. About 83,000 compounds went through this panel and 20% of them were active in at least one assay; those are over-represented in the sample as a whole.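 For each line, cells grew in 96-well plates with the test compound present at a single concentration for 48 hours.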 Active and inactive are the calls of the source. The calls were made as follows: active = growth percent below 10; inactive = the rest.

The test system of this assay is HL-60(TB) leukemia. Description: NCI-60 one-dose screen, 48 h (100 = growth as untreated, 0 = no growth, -100 = all killed). The note with it: 10 µM unless noted.
Turning to `c1ccc2c(NCCCn3ccnc3)c3oc4ccccc4c3nc2c1`, the growth is -1.2% (active).

`C#Cc1nc(/C=C/C(=O)NO)cs1`: the growth was -58.7% (active). As for `COc1ccc(/C=C2\SC(=Nc3cc(C)on3)NC2=O)cc1`, the figure is 94.6% (inactive); as for `C#C[C@]1(O)CC[C@H]2[C@@H]3CC=C4c5sc(-c6ccccn6)nc5CC[C@]4(C)[C@H]3CC[C@@]21C`, 41.4% (inactive); as for `COc1cc(/C=C/C(=O)c2cc(OC)c(OC)c(OC)c2)ccc1OCc1ccc(F)cc1`, 9.93% (active).

`CCOC(=O)c1c(N)c(C#N)cn1Cc1ccc(Cl)cc1Cl`: the growth is 60.6% (inactive). Consider `CCc1cccc2c3c(sc12)C(c1ccc(OC)cc1)C(C#N)=C(/N=C/c1ccc(Cl)cc1)O3` (configuration not stated), for which the growth is 2.87% (active). As for `CS(=O)(=O)c1nccc(-c2c(-c3ccc(F)c(OCCc4ccc(F)cc4)c3)nc3sccn23)n1`, the figure is -12.1% (active). Regarding `CCCCCCNC(=O)Oc1ccc(/C(=C(/C)c2ccc(OC)cc2)c2ccc(OCCN3CCCC3)cc2)cc1`, the growth is 50.7% (inactive). As for `NC(N)=Nc1ccc(Oc2cccc(NC(N)=Nc3ccc(I)cc3F)c2)cn1`, the growth is 39.3% (inactive). On to `C=CCSc1ccc2c(c1)C(N1CCNCC1)=Nc1ccccc1O2`, for which the growth was 25.6% [8.25 µM] (inactive). Take `CCCCOc1ccc(S(=O)(=O)N2CCN(c3nccc(N4CCOCC4)n3)CC2)cc1`: the growth is 32.4% (inactive). Take `C#Cc1nc(C2=C(C)C(O)/C(=N/O)C2)cs1` (configuration not stated): the growth is -37.9% (active).

As for `O=C1[C@H]2Cc3c([nH]c4ccccc34)[C@H](c3ccc(Br)cc3)N2C(=O)CN1C1CCN(CC2CCCCC2)CC1`, the growth is 56.9% (inactive). For `O=C(O)c1ccc(-n2cc(CNc3ccc(F)cc3)c(-c3ccc(C(F)(F)F)cc3)n2)cc1`, the growth is 87.1% (inactive). `COc1ccccc1N1CCN(C2=C(Cl)C(=O)c3ncccc3C2=O)CC1`: the growth is 12.5% (inactive). Regarding `NC1=NC2(CCCC2)N(c2ccc(S(=O)(=O)Nc3nccs3)cc2)C(N)=N1`, the growth is 102% (inactive). As for `O=C(N/N=C/c1ccc([N+](=O)[O-])s1)c1[nH]c2ccc(Br)cc2c1-c1ccccc1`, the figure is -28.9% (active); as for `CCc1cccc2c3c(sc12)C(c1ccc(F)cc1)C(C#N)=C(/N=C/c1ccc(Cl)cc1)O3` (configuration not stated), 7.08% (active); as for `C#C[C@]1(O)CC[C@H]2[C@@H]3CC=C4c5sc(Nc6ccc(C)cn6)nc5CC[C@]4(C)[C@H]3CC[C@@]21C`, -43.3% (active).

Turning to `COc1cc2oc(-c3cccc(N)c3)cc(=O)c2c(OC)c1OC`, the growth was 96.8% (inactive).

In the case of `COc1cccc2c1[C@H](OC)[C@]13O[C@@]1(C2=O)[C@H](O)[C@H](C)[C@@](O)(C(=O)[C@@H]1O[C@H]1C)[C@@H]3O`, the growth was -46.6% (active).

As to `Cn1cc(-c2cc3ncnc(Nc4ccc(NC(=O)Nc5cc(C(C)(C)C)on5)cc4)c3s2)cn1`, the growth is 13.6% (inactive). Take `COc1cc(/C=C2/C(=O)Nc3ccc(Cl)cc32)ccc1OCc1ccc(Cl)cc1`: the growth is 102% (inactive).

For `CCN(CC)c1cn(-c2ccc(S(N)(=O)=O)cc2)nn1`, the growth is 105% (inactive).

Regarding `Cc1csc(/N=C(N)/N=C(\N)c2cccc(C#N)c2)n1`, the growth was 70.8% (inactive). Take `CCOC(=O)c1cccnc1Nc1ccc(NC(=O)Nc2ccc(Cl)c(C(F)(F)F)c2)cc1`: the growth is 29.4% (inactive). With `CSc1ccc(/C(=N/N=C(N)N)c2ccc(F)cc2)cc1`, the growth was -31.7% (active). For `C[C@H]1OCC2(CCN(c3cnc(C(=O)Nc4cc(F)cc5cccnc45)cn3)CC2)[C@H]1N`, the growth was 18.9% (inactive). `Cc1cc(NS(=O)(=O)c2ccc(-c3cnc(C4CC4)o3)cc2)ccc1I`: the growth was 1.38% (active). Consider `CCN(CC)c1ccc(C=O)c(OCc2cn(CC(=O)Nc3ccc(Cl)cc3)nn2)c1`, for which the growth is 69.7% (inactive). Turning to `Nc1ccc(-c2nnc(SCc3ccc(O)c4ncccc34)o2)cc1`, the growth was -5.84% (active).

With `C=CCSC1=NC2C(N(CC)C(=O)N2CC)N1/N=C/C=C/c1ccccc1OC` (configuration not stated), the growth is 45.6% (inactive). On to `O=C(c1cccc(F)c1)n1ccc2cc(NC(=S)Nc3cccnc3)ccc21`, for which the growth is 85.8% (inactive). Turning to `O=C(CCN1C(=O)/C(=C/c2ccccc2F)SC1=S)N1CCOCC1`, the growth is 82.7% (inactive). As for `O=C(CN1C(=O)CSC1=O)Nc1ccc(C(=O)/C=C/c2cc3ccccc3nc2Cl)cc1`, the figure is 71.9% (inactive); as for `CN1CCN(Cc2ccc(NC(=O)c3cncc(C#Cc4cnc5ccc(NC6CCOCC6)nn45)c3)cc2C(F)(F)F)CC1`, -45.2% (active).
